Screening results from PubChem.
Only some compounds are listed: those with a hit (about 1.2% of all), similar ones and a draw of the others.
pAkt inh: inhibitors of Akt phosphorylation | Neuro2A IGF-stimulated pAkt S473 HTRF, 20 min; active compounds read low | activity change, % for hits at 50 µM | 360,000 compounds, 0.32% hits; in the data active = activity change below about -80%; inconclusive = mostly about -51% to -80%; note: % is set by controls: 0 for no effect and ±100 for the full control effect
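Single-point screen (50 µM final compound) in Neuro2A cells stimulated 20 min with 6 nM IGF at 37 deg C. After lysis, Ser473-phosphorylated Akt read by HTRF (ex 330 nm, em 615/665 nm) as the 665/615 ratio.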
RXFP1 antag: blocks the human relaxin receptor RXFP1; activity change, negative = inhibition, % at 57.5 µM; HEK293-RXFP1, relaxin-stimulated cAMP HTRF, 30 min; active compounds read low; 350,000 compounds, 0.59% hits;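 active = activity change of -60% or lower, but not beyond a set lower limit; inconclusive = change between -60% and -40%, or beyond the set limit; inactive = change above -40%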; note: % is set by controls: 0 for no effect and ±100 for the full control effect
Target sequence (Q9HBX9 whole entry, looked up): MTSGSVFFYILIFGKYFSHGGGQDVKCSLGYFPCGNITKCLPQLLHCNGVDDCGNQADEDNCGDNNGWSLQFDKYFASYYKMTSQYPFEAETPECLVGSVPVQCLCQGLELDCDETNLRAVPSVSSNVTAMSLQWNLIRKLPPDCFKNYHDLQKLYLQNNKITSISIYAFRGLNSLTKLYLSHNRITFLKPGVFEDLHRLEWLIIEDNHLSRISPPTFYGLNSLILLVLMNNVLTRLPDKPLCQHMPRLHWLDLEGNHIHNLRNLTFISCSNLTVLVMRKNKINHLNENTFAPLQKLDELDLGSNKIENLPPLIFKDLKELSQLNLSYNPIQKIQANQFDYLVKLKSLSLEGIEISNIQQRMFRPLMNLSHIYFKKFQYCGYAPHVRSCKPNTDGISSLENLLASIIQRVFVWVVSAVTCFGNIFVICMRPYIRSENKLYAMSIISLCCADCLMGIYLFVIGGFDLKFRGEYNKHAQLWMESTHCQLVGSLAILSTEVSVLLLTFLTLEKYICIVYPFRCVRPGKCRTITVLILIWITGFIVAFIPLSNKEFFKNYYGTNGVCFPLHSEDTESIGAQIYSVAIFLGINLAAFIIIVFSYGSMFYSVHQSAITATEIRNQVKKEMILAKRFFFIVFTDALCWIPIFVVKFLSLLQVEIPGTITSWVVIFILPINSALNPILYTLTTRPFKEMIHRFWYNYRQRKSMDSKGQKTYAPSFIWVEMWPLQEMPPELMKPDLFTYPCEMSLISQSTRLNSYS
RXFP1 agonist: RXFP1 (human) receptor agonism | 370,000 compounds, 0.3% hits | HEK293T-RXFP1 cAMP TR-FRET, 30 min; response scale: percent of porcine relaxin response, buffer zero | AID 2676 | Q9HBX9 | Potency, µM (top dose mostly 57.5 µM), for the others: at the top dose activation, hits mostly activators; active = well fitted activation curve with a large enough effect; inconclusive = small, poorly fitted or top-dose-only effect; note: potency is the fitted concentration of half-maximal effect; % is set by controls: 0 for no effect and ±100 for the full control effect; nearly all actives have a fitted effect of over 60% in size
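cAMP rise read by TR-FRET after 30 min, 37C compound exposure (up to 58 uM) in RXFP1-transfected HEK293 cells with Ro 20174 present. EC50 from Hill-equation fits, with 29 nM porcine relaxin as 100% and buffer as basal.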
gsp agonist: agonists of gsp mutant (McCune-Albright syndrome). gsp mutant cells, cAMP HTRF, 30 min. Potency, µM (titrated, usually from 76.9 µM), inactives show top-dose activation (cAMP increase), actives largely listed as activators. 340,000 compounds, 0.13% hits. AID 624287; active = well fitted activation curve with a large enough effect; inconclusive = small, poorly fitted or top-dose-only effect, or another doubt; inactive = no such curve, though single readings can be large or run the other way; cell line not stated here;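 note: phosphodiesterase inhibitor Ro 20-1724 added with compounds to block cAMP breakdown; potency is the fitted concentration of half-maximal effect; nearly all actives have a fitted effect of over 60% in size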
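Cells in DMEM/10% FBS with G418 were pretreated with compounds in DMSO plus […] (300 uM stock) for 30 min at 37C. cAMP was measured by HTRF (cAMP-d2 plus anti-cAMP antibody-K) after 30 min at room temperature.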
gsp antag: gsp mutant antagonism. gsp-mutant cells, cAMP HTRF, 30 min. 340,000 compounds, 0.4% hits. Potency, µM (series often up to 76.9 µM), for inactives: top-dose activity change, negative = inhibition, most hits filed as inhibitors; calls by dose curve; cell line not stated here;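 note: intracellular cAMP measured with PDE inhibitor Ro 20-1724 present during compound exposure; potency is the fitted concentration of half-maximal effect; % is set by controls: 0 for no effect and ±100 for the full control effect; nearly all actives have a fitted effect of over 65% in size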
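Measurement of cellular cAMP by homogeneous time-resolved fluorescence following a 30 min compound exposure at 37C. The PDE inhibitor […] was present throughout; the assay buffer was DPBS with 0.05% BSA and 0.005% Tween 20.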
Numbers without * were called inactive; i = inactive; ? = inconclusive; / = no result given; [ ] = another dose, or the depositor's remark.

SMILES	pAkt inh	RXFP1 antag	RXFP1 agonist	gsp agonist	gsp antag
C=CC[N+]1([C@H]2C[C@H]3[C@@H]4CC[C@H]5C[C@H](OC(C)=O)[C@@H](N6CCCCC6)C[C@]5(C)[C@H]4CC[C@]3(C)[C@H]2OC(=O)CC)CCCCC1	/	-4.4	/	/	/
Cc1ccc(CNC(=O)CSc2ncc3c(n2)-c2ccc(Cl)cc2N(Cc2ccccc2)S3(=O)=O)cc1	/	/	28.2µM*	/	/
Cc1ccc(-c2nc3cc(N)ccc3o2)cc1	i	8.2	13.0%	?	4.5%
C=C1CSc2nc(=O)c3c4c(sc3n21)CCCC4	i	-2.1	11.4%	?	4.2%
O=C(C[n+]1ccccc1)N/N=C/c1cc(Br)cc(Br)c1O	i	?	-0.2%	-13.7%[15.4 µM]	21.6%
Cc1cc2c(=O)oc(-c3ccccc3Br)nc2s1	i	-12.5	-1.1%	0.6%[15.4 µM]	35.5µM*
COc1ccc(COc2ccccc2C(=O)NCc2ccccc2)cc1F	i	0.6	1.0%	-28.5%	28.2µM*
Cc1ccc(C(c2sc3nc(-c4ccco4)nn3c2O)N2CCN(Cc3ccccc3)CC2)cc1 (stereo unspecified)	/	-15.7	0.1%	/	/
COc1ccc(-n2c(CCC(=O)O)ccc2-c2ccccc2)c(OC)c1	/	-7.8	-0.4%	/	/
Cc1ccc(CSc2nc3ccsc3c(=O)n2Cc2ccccn2)cc1	i	3.4	-0.1%	-47.0%	-17.5%
CC(C)N(Cc1ccccc1)C(=O)COC(=O)c1cc(S(=O)(=O)N(C)C)ccc1N1CCCC1	i	-74.8*	/	6.0%	-15.1%
Cc1noc(C)c1CSc1nnc(C)c(=O)[nH]1	-108.0%*	-9.5	-2.6%	-5.3%	7.7%
Cc1cc(C)nc(NN2C(=O)/C(=C/c3ccc(O)cc3)SC2=S)n1	i	-116.2*	1.3%	18.2%	?
CCCCS(=O)(=O)c1oc(-c2cccs2)nc1S(=O)(=O)c1ccc(F)cc1	/	-76.3*	0.7%	/	/
CS(=O)(=O)Oc1ccc(Br)c2cccnc12	i	-1.2	0.2%	20.3%	11.0%
CCCCS(=O)(=O)c1oc(-c2ccc(F)cc2)nc1S(=O)(=O)c1ccc(C)cc1	/	-71.5*	0.0%	/	/
C[C@@H](O)[C@H]1C(=O)N2C(C(=O)O)=C([C@H]3CCCO3)S[C@H]12	/	-3.6	/	/	/
CCCCCCCCC(=O)N/N=C/c1ccccn1	i	-18.8	-0.8%	23.6%	-1.0%
O=C1CCSC2(C(=O)N(Cc3ccc(F)cc3)c3ccccc32)N1c1ccccc1 (stereo unspecified)	/	-62.3*	-2.3%	/	/
COc1ccc(Nc2cc(C(=O)NCCCN(C)Cc3ccccc3)c3ccccc3n2)cc1OC	/	?	0.5%	/	/
Cc1ccc(NC(=O)COC(=O)C2CCC(=O)N2)c(S(=O)(=O)N2CCOCC2)c1 (stereo unspecified)	-114.2%*	2.9	-1.7%	7.8%	6.9%
CCOC(=O)c1ccc(NC(=O)c2c(NCc3cccs3)sc3c2CCCCC3)cc1	/	?	-1.1%	/	/
COc1ccc(CCNC(=O)C2CCN(S(=O)(=O)N3CCC4(CC3)OCCO4)CC2)cc1OC	i	-1.0	0.3%	-21.9%	-0.2%
Cc1nn2c(=O)cc(COC(=O)c3ccc(NC(=O)COc4ccc(Cl)cc4)cc3)nc2s1	/	1.4	4.7%	/	/
CS(=O)(=O)c1ccc2nc(NC(=O)c3ccccc3)sc2c1	i	2.0	20.6%	-0.8%[15.4 µM]	-10.8%
SMILES	pAkt inh	RXFP1 antag	RXFP1 agonist	gsp agonist	gsp antag
CNCC(=O)Nc1ccc(Cl)c(C(F)(F)F)c1	i	-0.8	2.6%	-48.6%	-12.8%
Cc1cc(N)n2nc(C)c(-c3ccc(Cl)cc3)c2n1	i	0.1	-0.6%	3.4%[15.4 µM]	/
C=CCN1C(=O)/C(=C/c2ccc(OC(C)=O)c(OCC)c2[N+](=O)[O-])SC1=S	i	-12.1	1.8%	-119.4%	25.1µM*
N=c1oc2cc(O)ccc2cc1C(=O)Nc1ccc(Cl)cc1	i	0.3	3.9%	?	39.8µM*
O=C(CCN1C(=O)c2ccccc2S1(=O)=O)Nc1ccc(F)c(F)c1F	i	-76.0*	0.2%	0.8%[15.4 µM]	3.7%
COc1ccc(C2=C(Nc3ccc(F)cc3)c3ccccc3C2=O)cc1	-136.7%*	2.3	2.3%	-35.0%	4.9%
Cc1c(CC(=O)NCCc2ccccc2F)c(=O)oc2c(C)c3occ(C(C)(C)C)c3cc12	/	-0.4	0.3%	/	/
COc1ccc(C[C@@H]2OC3(C=CC(=O)C=C3)O[C@H]2Cc2ccc(OC)cc2)cc1	i	-92.0*	/	-14.1%	-10.3%
CCc1ccc(NC2=NCC(c3ccccc3)S2)cc1 (stereo unspecified)	i	-68.6*	-1.2%	-15.1%[15.4 µM]	?
O=c1c2ccccc2n(Cc2cccc(F)c2)c(=O)n1Cc1ccccc1Cl	/	-12.6	-4.2%	/	/
Cc1ccc(C)c(NC(=O)c2cc(S(=O)(=O)N3CCCCC3)ccc2N2CCOCC2)c1	i	-1.2	-1.1%	21.0%	?
COc1cc(C)ccc1OCC(=O)OCC(=O)c1[nH]c(C)c(C(C)=O)c1C	i	-32.0	/	8.6%[15.4 µM]	-17.8%
CCCCCC=CCC=CCCCCCCCC(=O)OCC	/	-30.4	/	/	/
CCC1S/C(=C(\C#N)C(=O)NCc2ccco2)N(c2ccc(Br)cc2)C1=O (stereo unspecified)	-107.5%*	-14.9	2.3%	-40.9%	-2.3%[15.4 µM]
CC1(C)OC[C@@H]2O[C@@]3(C(=O)O)OC(C)(C)O[C@H]3[C@@H]2O1	/	14.2	/	/	/
CCCCCCCCC/C(=N\O)c1ccccn1	i	-69.3*	-0.6%	4.2%[15.4 µM]	7.8%
Cc1ccc2c(c1)c1c(n2CC(O)Cn2ccnc2C)C(=O)CCC1 (stereo unspecified)	/	4.2	-3.1%	-3.3%	6.8%
Cc1ccc(C(=O)NCCNc2nc3cc(C)c(C)cc3cc2C)cc1	i	-9.1	-1.2%	22.4µM*	3.3%
CCCCN(Cc1cc2cc(C)ccc2[nH]c1=O)C(=O)c1cccc(Cl)c1	/	-9.7	?	/	/
CCOC(=O)N1CCN(C(=O)C2CCN(C(=O)c3ccccc3C)CC2)CC1	i	-102.1*	/	-7.2%[15.4 µM]	3.0%
CCCC(=O)c1cc(O)c(O)cc1O	/	-19.4	/	/	/
CCCn1c(SCC(=O)N2CCc3ccccc3C2)nc2c1c(=O)n(C)c(=O)n2C	i	4.3	?	31.6µM*	11.5%
Cc1ccc(N(C)C(=O)c2cc(S(=O)(=O)N3CCc4ccccc43)cn2C)cc1	i	2.7	1.2%	-64.9%	-8.1%
